# Results reported in PubChem BioAssay (EPA / NIEHS).
# Inconclusive results are not listed. Calls of active or inactive are those of the source. Rule for the calls: active = hit-call score of the fitted dose curve at least 0.9, where 1 is the maximum; inconclusive = response in the unintended direction; inactive = score below 0.9.
# Tests used:
# [1] = biological target: human AMP-activated Protein Kinase, alpha 1 (AMPKa1), PRKAA1 (gene 5562) (UniProt Q13131); assay: NVS_ENZ_hAMPKa1: NovaScreen (NVS) Enzymatic Assay for human AMP-activated Protein Kinase, alpha 1 (AMPKa1) (AID 2283130)
# Procedure, shortened: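 Compounds were screened in duplicate at 25 uM, and those reaching ~30% inhibition were titrated up to 50 uM. The enzyme was recombinant human AMPKα1, and kinase turnover was read by fluorescence/mobility shift 1 h post-dosing as loss of signal versus DMSO.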
# [2] = biological target: human Aurora Kinase A - serine/threonine-protein Kinase 6 (AurA), AURKA (gene 6790) (UniProt O14965); assay: NVS_ENZ_hAurA: NovaScreen (NVS) Enzymatic Assay for human Aurora Kinase A - serine/threonine-protein Kinase 6 (AurA) (AID 2283142)
# Procedure, shortened: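 Recombinant human AurA activity read by fluorescence after mobility-shift separation of product from substrate; 1 hour incubation. Chemicals first run in duplicate at 25 uM, then concentration series to 50 uM if over threshold; fitted relative to DMSO.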
# [3] = biological target: human Fibroblast Growth Factor Receptor 1 (FGFR1), FGFR1 (gene 2260) (UniProt P11362); assay: NVS_ENZ_hFGFR1: NovaScreen (NVS) Enzymatic Assay for human Fibroblast Growth Factor Receptor 1 (FGFR1) (AID 2283159)
# Procedure, shortened: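 Cell-free recombinant kinase with fluorescent substrate, product separated by electrophoretic mobility shift; read 1 hour after dosing, loss of signal relative to DMSO. Initial screen in duplicate at 25 uM, actives followed in concentration series.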
# [4] = biological target: human IkappaB Kinase alpha (IKKa), CHUK (gene 1147) (UniProt O15111); assay: NVS_ENZ_hIKKa: NovaScreen (NVS) Enzymatic Assay for human IkappaB Kinase alpha (IKKa) (AID 2283167)
# Procedure, shortened: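 Compounds first run in duplicate at 25 uM, those meeting threshold (e.g. 30% inhibition) retested to maximum 50 uM. Enzyme activity of recombinant IKKa measured by fluorescence with electrophoretic mobility shift separation, 1 hour post-dosing, DMSO baseline.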
# [5] = biological target: human Mitogen-Activated Protein Kinase 1 (MAPK 1), MAPK1 (gene 5594) (UniProt P28482); assay: NVS_ENZ_hMAPK1: NovaScreen (NVS) Enzymatic Assay for human Mitogen-Activated Protein Kinase 1 (MAPK 1) (AID 2283175)
# Procedure, shortened: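 Cell-free recombinant human MAPK1 enzymatic assay, fluorescence/electrophoretic mobility shift read at 1 h; loss of signal vs DMSO. Primary screen in duplicate at 25 uM; actives (e.g. ≥30% inhibition) run as concentration-response up to 50 uM.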
# [6] = biological target: human p21 Activated Kinase 4 (PAK4), PAK4 (gene 10298) (UniProt O96013); assay: NVS_ENZ_hPAK4: NovaScreen (NVS) Enzymatic Assay for human p21 Activated Kinase 4 (PAK4) (AID 2283189)
# Procedure, shortened: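 Extracted PAK4 enzyme activity read by fluorescence with mobility-shift separation 1 h after chemical addition. Duplicate single-concentration screen at 25 uM, DMSO as negative control.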
# [7] = biological target: human Phosphatase and Tensin Homolog (PTEN), PTEN (gene 5728) (UniProt P60484); assay: NVS_ENZ_hPTEN: NovaScreen (NVS) Enzymatic Assay for human Phosphatase and Tensin Homolog (PTEN) (AID 2283203)
# Procedure, shortened: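 Loss of fluorescent product signal after mobility-shift separation reports PTEN activity, recombinant human enzyme, 1 h after compound addition. Single 25 uM duplicate screen, then concentration-response on actives; DMSO baseline.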
# [8] = biological target: human Raf-1 Proto-Oncogene, serine/threonine Kinase (RAF1), RAF1 (gene 5894) (UniProt P04049); assay: NVS_ENZ_hRAF1: NovaScreen (NVS) Enzymatic Assay for human Raf-1 Proto-Oncogene, serine/threonine Kinase (RAF1) (AID 2283216)
# Procedure, shortened: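 Single-point screening at 25 uM (duplicate), followed by singleton concentration-response to 50 uM maximum for chemicals exceeding threshold. Enzyme activity from fluorescent substrate-product mobility-shift separation after 1 h, relative to DMSO.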
# [9] = biological target: human Tyrosine Protein Kinase Receptor Tie-2 (Tie2), TEK (gene 7010) (UniProt Q02763); assay: NVS_ENZ_hTie2: NovaScreen (NVS) Enzymatic Assay for human Tyrosine Protein Kinase Receptor Tie-2 (Tie2) (AID 2283225)
# Procedure, shortened: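 Substrate and product were separated by mobility shift and detected by fluorescence after a 1-hour reaction with recombinant Tie2. Chemicals passing a 25 uM single-point screen were titrated to a maximum of 50 uM. Results were normalized to DMSO baseline.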
# [10] = biological target: Bile acid receptor (Homo sapiens) (UniProt Q96RI1); assay: NVS_NR_hFXR_Agonist: NovaScreen (NVS) Nuclear Receptor Binding Assay for human Farnesoid X Receptor Agonism (FXR) (AID 2283347)
# Procedure, shortened: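 Agonist-mode FXR assay read by time-resolved FRET 1 h after compound addition, using isolated human receptor protein without cells. Duplicate 25 uM single-point primary screen, concentration series for confirmed actives; DMSO as baseline.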
# [11] = biological target: human Acetylcholinesterase (AChE), ACHE (gene 43) (UniProt P22303); assay: NVS_ENZ_hAChE: NovaScreen (NVS) Enzymatic Assay for human Acetylcholinesterase (AChE) (AID 2283129)
# Procedure, shortened: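 Actives from a duplicate single-point screen (25 uM) were followed up in concentration series. Enzyme activity read by absorbance (colorimetric) 0.33 hour after dosing, cell-free, normalized to DMSO, with loss of signal scored.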
# [12] = biological target: Norway rat Vesicular Monoamine Transporter (VMAT2), neurotransmitter transporter, Slc18a2 (gene 25549) (UniProt Q01827); assay: NVS_TR_rVMAT2: NovaScreen (NVS) Transporter Assay for Norway rat Vesicular Monoamine Transporter (VMAT2), neurotransmitter transporter (AID 2283376);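 note: actives lower the bound radioligand signal below the DMSO level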
# Procedure, shortened: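 Using rat forebrain membranes, specific radioligand binding to VMAT2 was measured by filtration and scintillation counting after 1 hour. Chemicals screened at 25 uM in duplicate, actives retested in concentration series, DMSO baseline.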
# [13] = biological target: rat Adenylate Cyclase, Forskolin Stimulated, Adcy5 (gene 64532) (UniProt Q04400); assay: NVS_ENZ_rACFSKBinding: NovaScreen (NVS) Enzymatic Assay for rat Adenylate Cyclase, Forskolin Stimulated (AID 2283232)
# Procedure, shortened: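 Chemicals were first tested at 25 uM in duplicate, then hits run as concentration series with top concentration 50 uM. Enzyme source was rat forebrain membranes; radiometric filter read-out after 1 h, referenced to DMSO.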
# [14] = biological target: rat Acetylcholinesterase (AChE), Ache (gene 83817) (UniProt P37136); assay: NVS_ENZ_rAChE: NovaScreen (NVS) Enzymatic Assay for rat Acetylcholinesterase (AChE) (AID 2283233)
# Procedure, shortened: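 Compounds first screened at 25 uM in duplicate, then those passing threshold tested in concentration series up to 50 uM, against AChE from rat brain membranes. Enzyme activity read by absorbance at 0.33 h; inhibition scored versus DMSO.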
# [15] = tested on: rat Monoamine Oxidase, MAO-A, Peripheral (MAOAP), gene 29253; assay: NVS_ENZ_rMAOAP: NovaScreen (NVS) Enzymatic Assay for rat Monoamine Oxidase, MAO-A, Peripheral (MAOAP) (AID 2283237)
# Procedure, shortened: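 Scintillation counting tracked MAO-A activity in a cell-free rat liver mitochondrial membrane prep, read 1.17 hours after compound addition. Single-point duplicate testing at 25 uM preceded concentration-response follow-up; activity was fitted relative to DMSO.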
# [16] = biological target: rat Monoamine Oxidase, MAO-B, Peripheral (MAOBP), Maob (gene 25750) (UniProt P19643); assay: NVS_ENZ_rMAOBP: NovaScreen (NVS) Enzymatic Assay for rat Monoamine Oxidase, MAO-B, Peripheral (MAOBP) (AID 2283242)
# [17] = tested on: rat Monoamine Oxidase, MAO-A, Central (MAOAC), gene 29253; assay: NVS_ENZ_rMAOAC: NovaScreen (NVS) Enzymatic Assay for rat Monoamine Oxidase, MAO-A, Central (MAOAC) (AID 2283243);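 note: potency refers to inhibition seen as signal drop below DMSO baseline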
# Procedure, shortened: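 Enzyme from rat brain, cell-free radiodetection format. Counts taken at 1.5 h; activity fitted against DMSO baseline, loss of signal marking inhibition. Confirmatory concentration series followed the 25 uM duplicate screen.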
# [18] = biological target: human Caspase 2 (CASP2), CASP2 (gene 835) (UniProt P42575); assay: NVS_ENZ_hCASP2: NovaScreen (NVS) Enzymatic Assay for human Caspase 2 (CASP2) (AID 2283135)
# Procedure, shortened: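 Single-point duplicate testing at 25 uM preceded concentration series topping at 50 uM. Activity of the recombinant E. coli-derived protease was followed by fluorescent substrate cleavage 1 h post-dosing, relative to DMSO.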
# [19] = biological target: human Ephrin type-A Receptor 2 (EphA2), EPHA2 (gene 1969) (UniProt P29317); assay: NVS_ENZ_hEphA2: NovaScreen (NVS) Enzymatic Assay for human Ephrin type-A Receptor 2 (EphA2) (AID 2283155)
# Procedure, shortened: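 Enzyme activity of recombinant EphA2 read by fluorescence after mobility-shift separation, 1 h after dosing. Chemicals first tested at 25 uM (duplicate); those passing threshold run as concentration series, top 50 uM, single replicate, relative to DMSO.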
# [20] = biological target: human Matrix Metalloproteinase-1 (MMP1), MMP1 (gene 4312) (UniProt P03956); assay: NVS_ENZ_hMMP1: NovaScreen (NVS) Enzymatic Assay for human Matrix Metalloproteinase-1 (MMP1) (AID 2283181)
# Procedure, shortened: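 Cell-free fluorescent substrate assay of human MMP1, read after 1 h. A single 25 uM duplicate screen was followed by concentration series to a maximum of 50 uM for actives meeting threshold; inhibition analysed against DMSO baseline.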
# [21] = biological target: human Protein Tyrosine Phosphatase Receptor Type C (PTPRC), PTPRC (gene 5788) (UniProt P08575); assay: NVS_ENZ_hPTPRC: NovaScreen (NVS) Enzymatic Assay for human Protein Tyrosine Phosphatase Receptor Type C (PTPRC) (AID 2283212)
# Procedure, shortened: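 Absorbance-based phosphatase activity of human PTPRC protein extracted from yeast was measured 1 h post-dosing. Compounds first tested at 25 uM in duplicate, then those passing threshold in singleton concentration series to 50 uM.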
# Chain of human Fibroblast Growth Factor Receptor 1 (FGFR1), FGFR1 (gene 2260) (P11362 whole entry, looked up): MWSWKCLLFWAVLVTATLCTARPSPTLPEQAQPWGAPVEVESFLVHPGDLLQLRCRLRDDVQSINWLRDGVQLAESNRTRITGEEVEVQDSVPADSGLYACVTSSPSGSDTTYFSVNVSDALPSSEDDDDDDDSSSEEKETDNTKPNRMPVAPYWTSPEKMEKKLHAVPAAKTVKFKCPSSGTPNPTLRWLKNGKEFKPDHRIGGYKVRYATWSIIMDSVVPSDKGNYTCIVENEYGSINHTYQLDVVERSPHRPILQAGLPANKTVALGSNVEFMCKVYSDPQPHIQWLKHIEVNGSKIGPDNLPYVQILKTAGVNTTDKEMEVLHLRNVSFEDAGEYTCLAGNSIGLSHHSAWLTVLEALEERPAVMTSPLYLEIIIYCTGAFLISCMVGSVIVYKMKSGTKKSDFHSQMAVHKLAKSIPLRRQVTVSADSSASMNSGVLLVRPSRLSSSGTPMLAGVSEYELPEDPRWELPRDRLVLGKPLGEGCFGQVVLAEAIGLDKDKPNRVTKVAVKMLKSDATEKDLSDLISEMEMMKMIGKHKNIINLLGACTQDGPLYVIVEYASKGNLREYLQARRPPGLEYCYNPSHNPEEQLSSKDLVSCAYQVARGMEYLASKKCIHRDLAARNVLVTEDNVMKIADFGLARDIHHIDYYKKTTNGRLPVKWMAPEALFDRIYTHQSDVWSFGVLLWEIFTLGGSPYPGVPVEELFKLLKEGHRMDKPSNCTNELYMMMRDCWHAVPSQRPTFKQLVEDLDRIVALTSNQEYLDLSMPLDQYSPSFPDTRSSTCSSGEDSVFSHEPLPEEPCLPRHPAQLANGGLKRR
# Chain of human p21 Activated Kinase 4 (PAK4), PAK4 (gene 10298) (O96013 whole entry, looked up): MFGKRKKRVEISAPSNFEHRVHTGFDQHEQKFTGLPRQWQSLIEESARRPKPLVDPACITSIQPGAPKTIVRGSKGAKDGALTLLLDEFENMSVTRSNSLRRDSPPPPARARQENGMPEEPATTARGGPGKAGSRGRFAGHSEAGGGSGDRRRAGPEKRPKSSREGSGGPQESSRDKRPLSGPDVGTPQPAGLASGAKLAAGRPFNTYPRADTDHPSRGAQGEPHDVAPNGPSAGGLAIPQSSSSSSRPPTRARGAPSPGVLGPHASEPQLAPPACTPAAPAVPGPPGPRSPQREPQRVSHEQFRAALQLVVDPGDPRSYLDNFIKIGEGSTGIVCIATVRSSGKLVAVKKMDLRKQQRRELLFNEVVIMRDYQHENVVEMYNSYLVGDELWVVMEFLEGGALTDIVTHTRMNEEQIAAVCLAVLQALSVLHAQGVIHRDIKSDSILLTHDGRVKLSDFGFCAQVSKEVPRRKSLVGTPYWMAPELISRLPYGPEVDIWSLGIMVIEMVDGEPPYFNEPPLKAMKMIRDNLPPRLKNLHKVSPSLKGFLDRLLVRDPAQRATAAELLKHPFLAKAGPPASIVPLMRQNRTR
# Chain of Norway rat Vesicular Monoamine Transporter (VMAT2), neurotransmitter transporter, Slc18a2 (gene 25549) (Q01827 whole entry, looked up): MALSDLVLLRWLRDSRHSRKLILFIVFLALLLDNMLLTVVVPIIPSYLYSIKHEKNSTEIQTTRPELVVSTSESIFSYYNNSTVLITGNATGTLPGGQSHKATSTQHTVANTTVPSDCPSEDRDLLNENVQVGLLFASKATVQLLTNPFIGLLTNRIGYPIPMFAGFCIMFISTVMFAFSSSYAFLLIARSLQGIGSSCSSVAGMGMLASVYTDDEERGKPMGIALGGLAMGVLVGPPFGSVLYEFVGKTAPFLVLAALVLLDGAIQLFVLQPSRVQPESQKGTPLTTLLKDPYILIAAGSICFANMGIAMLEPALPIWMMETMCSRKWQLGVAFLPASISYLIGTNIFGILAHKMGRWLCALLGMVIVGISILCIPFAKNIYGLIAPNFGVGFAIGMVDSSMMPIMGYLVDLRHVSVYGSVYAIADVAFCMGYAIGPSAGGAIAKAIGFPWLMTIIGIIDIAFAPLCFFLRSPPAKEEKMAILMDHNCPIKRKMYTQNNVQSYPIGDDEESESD
# Chain of human AMP-activated Protein Kinase, alpha 1 (AMPKa1), PRKAA1 (gene 5562) (Q13131 whole entry, looked up): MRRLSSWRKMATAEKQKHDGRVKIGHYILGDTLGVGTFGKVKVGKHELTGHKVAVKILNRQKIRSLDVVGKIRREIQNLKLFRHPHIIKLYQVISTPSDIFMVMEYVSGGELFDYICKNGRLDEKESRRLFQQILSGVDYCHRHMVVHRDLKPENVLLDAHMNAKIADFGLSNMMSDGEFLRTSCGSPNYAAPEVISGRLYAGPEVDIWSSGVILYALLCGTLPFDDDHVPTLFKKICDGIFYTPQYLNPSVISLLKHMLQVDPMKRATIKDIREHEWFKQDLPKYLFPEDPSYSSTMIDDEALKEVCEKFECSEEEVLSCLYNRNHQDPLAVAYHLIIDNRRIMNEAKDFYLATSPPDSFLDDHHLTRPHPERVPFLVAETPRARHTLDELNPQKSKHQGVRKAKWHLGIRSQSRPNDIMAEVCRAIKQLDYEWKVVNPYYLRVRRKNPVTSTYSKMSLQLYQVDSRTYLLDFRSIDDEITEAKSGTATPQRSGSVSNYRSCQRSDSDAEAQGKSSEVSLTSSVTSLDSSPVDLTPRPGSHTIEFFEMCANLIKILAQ
# Chain of human Acetylcholinesterase (AChE), ACHE (gene 43) (P22303 whole entry, looked up): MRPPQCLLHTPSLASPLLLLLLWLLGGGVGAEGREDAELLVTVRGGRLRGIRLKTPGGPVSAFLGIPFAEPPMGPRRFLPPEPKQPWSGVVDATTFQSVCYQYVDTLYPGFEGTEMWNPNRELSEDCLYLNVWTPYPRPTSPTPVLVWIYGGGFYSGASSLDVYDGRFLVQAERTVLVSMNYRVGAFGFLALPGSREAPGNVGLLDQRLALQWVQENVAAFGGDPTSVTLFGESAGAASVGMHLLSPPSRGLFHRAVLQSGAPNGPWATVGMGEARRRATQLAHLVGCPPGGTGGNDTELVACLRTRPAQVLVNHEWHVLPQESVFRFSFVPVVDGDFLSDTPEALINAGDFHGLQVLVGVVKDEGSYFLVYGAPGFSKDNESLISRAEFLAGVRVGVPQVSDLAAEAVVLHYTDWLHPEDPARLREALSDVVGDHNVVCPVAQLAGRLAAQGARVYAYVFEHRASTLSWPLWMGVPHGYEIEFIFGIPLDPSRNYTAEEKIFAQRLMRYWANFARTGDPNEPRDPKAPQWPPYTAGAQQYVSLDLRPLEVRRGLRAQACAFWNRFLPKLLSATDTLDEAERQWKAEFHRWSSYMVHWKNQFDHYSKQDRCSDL
# Chain of human Tyrosine Protein Kinase Receptor Tie-2 (Tie2), TEK (gene 7010) (Q02763 whole entry, looked up): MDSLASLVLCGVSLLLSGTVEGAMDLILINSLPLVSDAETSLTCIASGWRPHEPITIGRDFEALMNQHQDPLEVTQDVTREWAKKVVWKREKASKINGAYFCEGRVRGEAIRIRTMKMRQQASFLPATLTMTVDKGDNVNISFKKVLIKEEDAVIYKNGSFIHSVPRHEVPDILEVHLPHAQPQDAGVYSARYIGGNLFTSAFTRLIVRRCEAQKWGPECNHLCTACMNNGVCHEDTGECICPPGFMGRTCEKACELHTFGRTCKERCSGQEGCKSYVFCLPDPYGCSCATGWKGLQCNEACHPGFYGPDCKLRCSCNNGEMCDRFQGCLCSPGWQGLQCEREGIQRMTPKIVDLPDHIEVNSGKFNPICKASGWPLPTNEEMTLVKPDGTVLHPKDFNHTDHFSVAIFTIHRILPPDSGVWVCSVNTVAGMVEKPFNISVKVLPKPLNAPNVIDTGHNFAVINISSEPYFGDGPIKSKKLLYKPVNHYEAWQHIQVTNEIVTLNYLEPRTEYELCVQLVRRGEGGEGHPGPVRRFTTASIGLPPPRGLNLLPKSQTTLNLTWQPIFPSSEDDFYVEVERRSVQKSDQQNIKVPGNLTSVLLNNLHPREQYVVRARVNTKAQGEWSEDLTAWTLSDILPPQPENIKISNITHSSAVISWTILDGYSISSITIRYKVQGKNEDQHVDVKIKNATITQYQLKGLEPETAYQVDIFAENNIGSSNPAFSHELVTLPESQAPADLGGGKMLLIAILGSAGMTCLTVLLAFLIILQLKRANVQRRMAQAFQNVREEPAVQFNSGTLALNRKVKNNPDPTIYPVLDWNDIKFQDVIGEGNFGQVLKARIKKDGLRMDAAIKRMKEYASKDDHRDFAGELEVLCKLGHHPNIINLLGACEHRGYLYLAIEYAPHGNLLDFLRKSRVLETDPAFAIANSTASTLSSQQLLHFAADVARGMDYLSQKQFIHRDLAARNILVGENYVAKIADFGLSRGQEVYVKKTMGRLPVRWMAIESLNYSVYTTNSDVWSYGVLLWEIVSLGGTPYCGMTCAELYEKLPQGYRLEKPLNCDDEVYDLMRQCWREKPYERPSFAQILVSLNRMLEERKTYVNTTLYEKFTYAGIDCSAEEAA
# Chain of human Caspase 2 (CASP2), CASP2 (gene 835) (P42575 whole entry, looked up): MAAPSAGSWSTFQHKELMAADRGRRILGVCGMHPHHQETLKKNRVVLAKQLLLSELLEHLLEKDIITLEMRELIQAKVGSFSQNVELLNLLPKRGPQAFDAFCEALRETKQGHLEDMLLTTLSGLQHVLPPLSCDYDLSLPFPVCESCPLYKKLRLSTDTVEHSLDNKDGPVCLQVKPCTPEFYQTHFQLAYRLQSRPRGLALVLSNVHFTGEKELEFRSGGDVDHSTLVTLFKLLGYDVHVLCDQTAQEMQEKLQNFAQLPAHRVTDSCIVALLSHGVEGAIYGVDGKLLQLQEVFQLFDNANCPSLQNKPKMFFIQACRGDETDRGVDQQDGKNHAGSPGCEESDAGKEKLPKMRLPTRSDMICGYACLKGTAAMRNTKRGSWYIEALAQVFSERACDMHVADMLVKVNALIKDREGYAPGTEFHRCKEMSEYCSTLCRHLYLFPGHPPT
# Chain of human Mitogen-Activated Protein Kinase 1 (MAPK 1), MAPK1 (gene 5594) (P28482 whole entry, looked up): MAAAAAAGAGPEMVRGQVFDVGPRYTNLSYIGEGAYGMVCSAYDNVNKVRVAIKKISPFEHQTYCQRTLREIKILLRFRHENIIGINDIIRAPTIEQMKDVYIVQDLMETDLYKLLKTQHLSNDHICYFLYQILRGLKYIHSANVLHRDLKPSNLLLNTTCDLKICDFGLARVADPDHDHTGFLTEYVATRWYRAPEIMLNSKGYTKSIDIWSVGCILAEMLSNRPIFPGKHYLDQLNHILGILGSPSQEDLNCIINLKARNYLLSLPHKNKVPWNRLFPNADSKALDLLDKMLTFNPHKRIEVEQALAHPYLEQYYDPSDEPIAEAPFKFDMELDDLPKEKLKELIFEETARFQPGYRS
smiles,measurement,setting,value
CCc1c(C(=O)NN2CCCCC2)nn(-c2ccc(Cl)cc2Cl)c1-c1ccc(Br)cc1,outcome,[1],inactive
same,outcome,[2],inactive
same,outcome,[3],inactive
same,outcome,[4],inactive
same,outcome,[5],inactive
same,outcome,[6],inactive
same,outcome,[7],inactive
same,outcome,[8],inactive
same,outcome,[9],inactive
same,outcome,[10],inactive
CS(=O)(=O)c1ccc([C@@H](CC2CCCC2)C(=O)Nc2cnccn2)cc1Cl,outcome,[11],inactive
same,AC50,[12],7.12 µM (active)
NCc1cccc(C2CCN(C(=O)c3ccc(C#Cc4ccccc4F)o3)CC2)c1,AC50,[11],25 µM (active)
same,outcome,[13],inactive
same,AC50,[14],11.3 µM (active)
same,AC50,[15],3.57 µM (active)
same,AC50,[16],38 µM (active)
same,AC50,[17],1.72 µM (active)
O=C(NO)C1(NS(=O)(=O)c2ccc(Oc3ccc(F)cc3)cc2)CCOCC1,outcome,[1],inactive
same,outcome,[18],inactive
same,outcome,[19],inactive
same,outcome,[3],inactive
same,AC50,[20],17.9 µM (active)
same,outcome,[6],inactive
same,outcome,[21],inactive
same,outcome,[9],inactive
same,outcome,[12],inactive
